Laboratory results published in PubChem BioAssay (Tox21).
Several values for one entry are separate records, joined by “and”; a condition that tells them apart may be missing. Identical values can stand only once. Results filed as inconclusive are left out. Activity calls are given as the source filed them. Unless noted, calls follow the shape of the dose curve; as a rule, active = well fitted curve in the direction sought with a large enough effect in the repeat runs; inconclusive = weak or mixed curves; inactive = no such curve, though single readings can be large; an effect the other way counts as inactive or inconclusive.

Assays:
[1] = target: Estrogen receptor beta (Homo sapiens) (UniProt Q92731); test: qHTS assay to identify small molecule agonists of the estrogen receptor beta (ER-beta) signaling pathway (AID 1259377; active = well fitted activation curve with a large enough effect in the signal ratio in the repeat runs, not every such curve was filed as active; the % refers to the signal ratio)
Estrogen receptor beta (Homo sapiens), sequence (Q92731 whole entry, looked up, the tested form may be a part): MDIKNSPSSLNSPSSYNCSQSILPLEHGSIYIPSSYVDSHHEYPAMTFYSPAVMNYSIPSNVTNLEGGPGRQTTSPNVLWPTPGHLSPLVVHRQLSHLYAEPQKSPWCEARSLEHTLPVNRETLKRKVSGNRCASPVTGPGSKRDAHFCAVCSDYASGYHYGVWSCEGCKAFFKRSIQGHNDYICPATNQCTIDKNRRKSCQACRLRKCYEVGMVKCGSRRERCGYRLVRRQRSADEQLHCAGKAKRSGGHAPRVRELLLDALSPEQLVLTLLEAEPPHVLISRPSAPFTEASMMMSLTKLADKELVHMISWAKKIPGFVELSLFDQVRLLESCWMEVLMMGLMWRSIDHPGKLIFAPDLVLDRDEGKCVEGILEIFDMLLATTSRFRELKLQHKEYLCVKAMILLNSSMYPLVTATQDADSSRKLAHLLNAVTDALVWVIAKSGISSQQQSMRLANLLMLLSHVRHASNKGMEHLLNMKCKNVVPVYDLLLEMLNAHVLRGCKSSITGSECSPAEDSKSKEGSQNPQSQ
In short: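 Agonist mode cell assay in GripTite HEK293T cells expressing an ER-beta fusion that drives beta-lactamase from an Upstream Activator Sequence; 16 hr compound exposure at 37C, then 2 h LiveBLAzer B/G FRET substrate at room temperature, fluorescence read-out.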

[2] = qHTS assay to identify small molecule agonists of the androgen receptor (AR) signaling pathway in the presence of an antagonist - cell viability counter screen (AID 1259379); also: nearly all actives have a fitted effect of over 25% in size; also: potency is read from the fitted curve at half-maximal effect
In short: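 Viability counter screen: CellTiter-Fluor fluorescence, measured in the same wells as the luciferase read-out. MDA-kb2 cells, 3,000/well, with nilutamide at 3.0uM final and compounds at 15 concentrations, 16 hr at 37C, 0% CO2.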

[3] = qHTS assay to identify small molecule antagonists of the estrogen receptor beta (ER-beta) signaling pathway - cell viability counter screen (AID 1259382); also: nearly all actives have a fitted effect of over 55% in size; also: potency is read from the fitted curve at half-maximal effect
In short: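 Luminescent ATP read-out (CellTiter-Glo, 30 min, RT) taken in the same wells as the bla reporter assay. HEK293T ER-beta-UAS-bla cells in 2% charcoal-stripped FBS were exposed to compounds with 1nM E2 for 16 hr at 37C.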

[4] = target: Estrogen receptor (Homo sapiens) (UniProt P03372); test: qHTS assay to identify small molecule agonists of the estrogen receptor alpha (ER-alpha) signaling pathway in the presence of an antagonist (AID 1259383; calls by dose curve; also: top concentration of the series differs between compounds; nearly all actives have a fitted effect of over 15% in size)
Estrogen receptor (Homo sapiens), sequence (P03372 whole entry, looked up): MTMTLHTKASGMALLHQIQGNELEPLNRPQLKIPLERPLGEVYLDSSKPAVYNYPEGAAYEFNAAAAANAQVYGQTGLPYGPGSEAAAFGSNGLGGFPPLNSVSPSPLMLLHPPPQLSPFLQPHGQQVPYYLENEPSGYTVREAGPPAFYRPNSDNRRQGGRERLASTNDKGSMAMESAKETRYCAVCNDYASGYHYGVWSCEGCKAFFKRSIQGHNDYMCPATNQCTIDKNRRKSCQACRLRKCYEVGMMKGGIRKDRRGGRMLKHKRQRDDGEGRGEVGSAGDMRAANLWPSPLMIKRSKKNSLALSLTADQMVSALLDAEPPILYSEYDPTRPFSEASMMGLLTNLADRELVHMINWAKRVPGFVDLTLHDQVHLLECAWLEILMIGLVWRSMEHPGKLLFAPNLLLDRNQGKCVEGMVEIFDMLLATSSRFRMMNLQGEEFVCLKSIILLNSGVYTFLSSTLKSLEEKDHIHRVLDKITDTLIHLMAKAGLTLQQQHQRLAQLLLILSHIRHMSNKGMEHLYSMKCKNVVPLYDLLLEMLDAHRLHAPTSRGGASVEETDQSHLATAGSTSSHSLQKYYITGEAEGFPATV
In short: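 Luciferase luminescence (ONE-Glo, 30min at room temperature) measured in VM7Luc4E2 cells after 22hr compound exposure at 15 concentrations, with 10.0nM ICI-182,780 final present; cells express endogenous ER-alpha and carry four EREs upstream of luciferase.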

[5] = qHTS assay to identify small molecule agonists or antagonists of the thyroid stimulating hormone receptor (TSHR) signaling pathway - wild type cell line counter screen (AID 1259384; calls by dose curve)
In short: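 Counter screen in untransfected Hek293: compounds (15-point titration, triplicate) plus phosphodiesterase inhibitor Ro20-1724 added after 18 h plating; 30 min RT. Intracellular cAMP via competitive d2/cryptate immunoassay, 1 h incubation.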

[6] = target: Thyrotropin receptor (Homo sapiens) (UniProt P16473); test: qHTS assay to identify small molecule antagonists of the thyroid stimulating hormone receptor (TSHR) signaling pathway (AID 1259385; calls by dose curve; also: nearly all actives have a fitted effect of over 20% in size)
Thyrotropin receptor (Homo sapiens), sequence (P16473 whole entry, looked up): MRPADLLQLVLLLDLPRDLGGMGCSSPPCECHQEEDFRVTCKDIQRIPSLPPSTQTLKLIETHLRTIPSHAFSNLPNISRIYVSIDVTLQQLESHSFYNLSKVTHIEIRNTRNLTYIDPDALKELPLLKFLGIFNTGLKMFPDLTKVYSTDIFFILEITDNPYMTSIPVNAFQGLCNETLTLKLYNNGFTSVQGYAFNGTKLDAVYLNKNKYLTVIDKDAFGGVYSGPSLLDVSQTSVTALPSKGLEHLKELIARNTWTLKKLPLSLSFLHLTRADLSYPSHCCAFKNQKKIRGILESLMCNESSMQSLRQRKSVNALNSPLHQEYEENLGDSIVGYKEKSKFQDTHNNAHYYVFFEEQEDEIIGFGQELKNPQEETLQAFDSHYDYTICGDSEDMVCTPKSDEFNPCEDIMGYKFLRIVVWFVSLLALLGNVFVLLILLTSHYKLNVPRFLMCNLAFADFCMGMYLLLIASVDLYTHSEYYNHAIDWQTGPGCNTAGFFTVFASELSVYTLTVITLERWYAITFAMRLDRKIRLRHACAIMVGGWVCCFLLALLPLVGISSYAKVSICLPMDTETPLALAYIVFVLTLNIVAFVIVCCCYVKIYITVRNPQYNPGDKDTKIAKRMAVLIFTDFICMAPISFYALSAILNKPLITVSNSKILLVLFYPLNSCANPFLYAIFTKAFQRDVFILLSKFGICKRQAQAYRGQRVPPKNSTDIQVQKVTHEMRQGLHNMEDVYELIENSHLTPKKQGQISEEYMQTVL
In short: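 Antagonist mode: compound-treated TSHR-expressing HEK293 cells were stimulated with 1.5 ng/mL TSH (final) in presence of Ro20-1724 for 30 min at RT. HTRF cAMP detection after 1 h; each compound tested at 15 concentrations, triplicate.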

[7] = qHTS assay to identify small molecule agonists of the progesterone receptor (PR) signaling pathway - cell viability counter screen (AID 1346799; calls by dose curve; also: nearly all actives have a fitted effect of over 45% in size)
In short: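 Cells (PR-UAS-bla HEK293T) are plated at 3,000/well in 2% charcoal-stripped FBS medium, rested 6 hr, dosed and incubated 16 hr at 37C. CellTiter-Glo is then added and luminescence measured after 30 min at room temperature.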

[8] = qHTS assay to identify small molecule antagonists of the TGF-beta/Smad signaling pathway - cell viability counter screen (AID 1346824); also: nearly all actives have a fitted effect of over 50% in size; also: potency is read from the fitted curve at half-maximal effect
In short: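 Cytotoxicity counter-screen run in the same wells as the beta-lactamase Smad reporter read: CellTiter-Glo luminescence after 30 min at room temperature. HEK 293T SBE-bla cells had 5 hr compound exposure at 37 C with TGF-beta1 (0.25 ng/mL stock).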

[9] = qHTS assay to identify small molecule agonists of the TGF-beta/Smad signaling pathway - cell viability counter screen (AID 1346829); also: nearly all actives have a fitted effect of over 45% in size; also: potency is read from the fitted curve at half-maximal effect
In short: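 SBE-bla HEK 293T cells plated overnight, compound exposure 5 hr at 37 C. Viability read in the same wells by CellTiter-Glo luminescence after 30 min at room temperature, following the beta-lactamase read.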

[10] = qHTS assay to identify small molecule agonists of the TGF-beta/Smad signaling pathway (AID 1346859; active = well fitted activation curve with a large enough effect in the signal ratio in the repeat runs, not every such curve was filed as active; the % refers to the signal ratio; also: series mostly up to about 77 µM)
In short: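 Reporter line: HEK 293T with stably integrated SBE-controlled beta-lactamase. Compound exposure lasts 5 hr at 37 C and 5% CO2; substrate loading follows for 2 hr at room temperature, with emission read at 460 and 530 nm.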

[11] = target: Thyrotropin-releasing hormone receptor (Homo sapiens) (UniProt P34981); test: qHTS assay to identify small molecule agonists of the thyrotropin-releasing hormone receptor (TRHR) signaling pathway (AID 1346891; calls by dose curve;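 also: HEK293 cells expressing TRHR with calcium dye readout; series mostly up to about 58 µM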)
Thyrotropin-releasing hormone receptor (Homo sapiens), sequence (P34981 whole entry, looked up): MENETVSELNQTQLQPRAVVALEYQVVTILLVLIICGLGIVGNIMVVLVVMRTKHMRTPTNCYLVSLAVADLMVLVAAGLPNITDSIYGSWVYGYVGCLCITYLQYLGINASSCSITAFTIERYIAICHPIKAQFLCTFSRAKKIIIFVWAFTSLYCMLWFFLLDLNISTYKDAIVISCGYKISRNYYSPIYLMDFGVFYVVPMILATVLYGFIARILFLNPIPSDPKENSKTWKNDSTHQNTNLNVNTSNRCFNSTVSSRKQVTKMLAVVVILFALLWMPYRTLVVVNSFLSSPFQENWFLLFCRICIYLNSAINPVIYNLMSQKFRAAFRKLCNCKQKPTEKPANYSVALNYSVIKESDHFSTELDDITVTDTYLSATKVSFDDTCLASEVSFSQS
In short: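 Cells: TRHR-Hek293, seeded and incubated 18 h. Dye loading: 2 h at 37 °C. Compound added from DMSO stock by pin tool. Read-out: kinetic calcium fluorescence over 3 min.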

[12] = Human pregnane X receptor (PXR) small molecule agonists, qHTS cell viability counter screen (AID 1346977); also: nearly all actives have a fitted effect of over 50% in size; also: potency is read from the fitted curve at half-maximal effect
In short: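 Cytotoxicity counter screen run in the same wells as the PXR luciferase assay, using PXR-Luc HepG2 cells in charcoal-stripped serum medium. Viability: CellTiter-Fluor fluorescence after 24hr compound treatment.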

[13] = qHTS assay to identify small molecule agonists of the estrogen receptor beta (ER-beta) signaling pathway - cell viability counter screen (AID 1259380); also: nearly all actives have a fitted effect of over 30% in size; also: potency is read from the fitted curve at half-maximal effect
In short: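 Luminescence read-out (CellTiter-Glo, 30 min, room temp) taken in the same wells as the beta-lactamase reporter assay; ER-beta-UAS-bla HEK293T cells exposed to DMSO-dissolved compounds for 16 hr at 37C in 2% charcoal-stripped FBS medium.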

[14] = target: Androgen receptor (Homo sapiens) (UniProt P10275); test: qHTS assay to identify small molecule agonists of the androgen receptor (AR) signaling pathway in the presence of an antagonist (AID 1259381; calls by dose curve; also: nearly all actives have a fitted effect of over 15% in size)
Androgen receptor (Homo sapiens), sequence (P10275 whole entry, looked up): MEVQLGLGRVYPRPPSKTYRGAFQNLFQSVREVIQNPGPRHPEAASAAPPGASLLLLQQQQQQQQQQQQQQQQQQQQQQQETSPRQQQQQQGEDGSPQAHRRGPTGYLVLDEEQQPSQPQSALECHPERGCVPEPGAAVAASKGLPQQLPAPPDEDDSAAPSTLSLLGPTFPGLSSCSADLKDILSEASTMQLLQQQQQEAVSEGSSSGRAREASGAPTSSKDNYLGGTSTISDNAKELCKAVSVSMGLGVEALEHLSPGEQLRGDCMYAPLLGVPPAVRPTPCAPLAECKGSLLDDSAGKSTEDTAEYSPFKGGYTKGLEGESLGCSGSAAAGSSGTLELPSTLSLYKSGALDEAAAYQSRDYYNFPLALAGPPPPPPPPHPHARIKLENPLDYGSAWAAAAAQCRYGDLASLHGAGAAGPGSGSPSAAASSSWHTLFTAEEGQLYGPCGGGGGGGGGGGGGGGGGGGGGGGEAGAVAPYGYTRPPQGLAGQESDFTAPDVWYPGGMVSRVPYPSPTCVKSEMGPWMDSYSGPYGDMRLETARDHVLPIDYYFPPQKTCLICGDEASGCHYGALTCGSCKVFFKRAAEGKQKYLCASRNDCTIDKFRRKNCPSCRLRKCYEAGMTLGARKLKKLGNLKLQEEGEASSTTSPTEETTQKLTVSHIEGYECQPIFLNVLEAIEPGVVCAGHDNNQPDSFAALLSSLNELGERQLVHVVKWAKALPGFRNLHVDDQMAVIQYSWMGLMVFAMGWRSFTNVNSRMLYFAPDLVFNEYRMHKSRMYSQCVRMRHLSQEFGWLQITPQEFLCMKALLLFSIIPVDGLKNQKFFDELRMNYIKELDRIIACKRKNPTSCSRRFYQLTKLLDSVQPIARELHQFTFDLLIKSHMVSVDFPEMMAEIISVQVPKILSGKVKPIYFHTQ
In short: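 Luciferase read-out (ONE-Glo, 30min room temperature) in MDA-kb2 MMTV-reporter cells; agonist mode run in presence of AR antagonist nilutamide, 3.0uM final. Compounds tested as 15-point series, 16hr exposure at 37C, 0% CO2.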

[15] = qHTS assay to identify small molecule agonists of the estrogen receptor alpha (ER-alpha) signaling pathway in the presence of an antagonist - cell viability counter screen (AID 1259386);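 also: cells exposed to compounds for 22 h at 37 °C before the viability read; nearly all actives have a fitted effect of over 30% in size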; also: potency is read from the fitted curve at half-maximal effect
In short: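 Read-out: CellTiter-Fluor fluorescence after 1hr reagent incubation, measured in the same wells as the luciferase readout. VM7Luc4E2 cells were exposed to 15 compound concentrations with 10.0nM ICI-182,780 for 22hr at 37C.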

[16] = target: Progesterone receptor (Homo sapiens) (UniProt P06401); test: qHTS assay to identify small molecule agonists of the progesterone receptor (PR) signaling pathway (AID 1346784; calls by dose curve; also: nearly all actives have a fitted effect of over 30% in size)
Progesterone receptor (Homo sapiens), sequence (P06401 whole entry, looked up): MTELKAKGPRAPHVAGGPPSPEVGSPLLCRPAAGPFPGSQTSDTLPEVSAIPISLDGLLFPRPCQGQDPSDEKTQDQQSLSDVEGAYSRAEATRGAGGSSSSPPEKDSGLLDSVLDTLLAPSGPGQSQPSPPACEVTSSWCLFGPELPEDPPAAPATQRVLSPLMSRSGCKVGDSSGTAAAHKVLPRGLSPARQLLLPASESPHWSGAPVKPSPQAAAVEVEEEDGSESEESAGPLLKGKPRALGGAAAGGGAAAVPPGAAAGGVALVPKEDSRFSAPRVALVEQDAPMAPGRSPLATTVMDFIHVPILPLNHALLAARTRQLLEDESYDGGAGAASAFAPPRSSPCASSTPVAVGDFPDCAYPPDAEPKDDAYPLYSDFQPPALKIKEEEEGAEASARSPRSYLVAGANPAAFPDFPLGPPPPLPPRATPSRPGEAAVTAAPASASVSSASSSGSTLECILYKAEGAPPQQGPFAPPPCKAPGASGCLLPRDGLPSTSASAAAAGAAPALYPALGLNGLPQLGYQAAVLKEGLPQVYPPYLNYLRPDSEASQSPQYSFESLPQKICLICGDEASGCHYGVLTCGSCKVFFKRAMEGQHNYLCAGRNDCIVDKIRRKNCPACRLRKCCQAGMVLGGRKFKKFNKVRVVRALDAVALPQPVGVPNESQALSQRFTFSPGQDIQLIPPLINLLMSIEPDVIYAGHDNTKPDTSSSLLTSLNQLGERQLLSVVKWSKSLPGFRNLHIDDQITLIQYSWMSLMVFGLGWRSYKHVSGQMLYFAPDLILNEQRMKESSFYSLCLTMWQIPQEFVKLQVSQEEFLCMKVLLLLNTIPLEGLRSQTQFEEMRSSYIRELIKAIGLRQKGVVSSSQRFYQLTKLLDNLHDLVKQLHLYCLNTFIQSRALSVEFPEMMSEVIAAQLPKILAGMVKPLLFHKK
In short: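 Cells (PR-UAS-bla HEK 293T, GripTite) were plated in assay medium containing 2% charcoal-stripped FBS and incubated 6 hr. Test compounds in DMSO were added for 16 hr at 37C. FRET substrate was then loaded for 2 hr at room temperature before fluorescence reading.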

[17] = target: Progesterone receptor (Homo sapiens) (UniProt P06401); test: qHTS assay to identify small molecule antagonists of the progesterone receptor (PR) signaling pathway (AID 1346795; active = well fitted inhibition curve with a large enough effect in the signal ratio in the repeat runs, not every such curve was filed as active; the % refers to the signal ratio; also: potency is read from the fitted curve at half-maximal effect)
In short: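 Antagonist mode: compounds tested against 1 nM (final) promegestone stimulation in HEK293T cells expressing PR-UAS-bla reporter, 16 hr at 37C, 5% CO2; beta-lactamase activity detected via B/G FRET substrate after 2 hr at room temperature.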

[18] = qHTS assay to identify small molecule antagonists of the progesterone receptor (PR) signaling pathway - cell viability counter screen (AID 1346798); also: nearly all actives have a fitted effect of over 50% in size; also: potency is read from the fitted curve at half-maximal effect
In short: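 Counter screen for cytotoxicity: viability of PR-UAS-bla HEK293T cells was measured with CellTiter-Glo luminescence following 16 hr compound exposure in the presence of R5020.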

[19] = target: Estrogen receptor beta (Homo sapiens) (UniProt Q92731); test: qHTS assay to identify small molecule antagonists of the estrogen receptor beta (ER-beta) signaling pathway (AID 1259378; active = well fitted inhibition curve with a large enough effect in the signal ratio in the repeat runs, not every such curve was filed as active; the % refers to the signal ratio; also: potency is read from the fitted curve at half-maximal effect)
In short: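 Antagonist mode: compounds added to beta-lactamase reporter HEK293T ER-beta-UAS cells stimulated with E2 (1nM final), 16 hr at 37C. LiveBLAzer B/G FRET substrate, 2 hours room temperature, fluorescence read-out.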

[20] = target: Thyrotropin-releasing hormone receptor (Homo sapiens) (UniProt P34981); test: qHTS assay to identify small molecule antagonists of the thyrotropin-releasing hormone receptor (TRHR) signaling pathway (AID 1346877; active = well fitted inhibition curve with a large enough effect in the repeat runs, not every such curve was filed as active; also: series mostly up to about 51 µM)
In short: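 HEK293/TRHR cells, 18 h, 37 °C; Ca2+ dye 2 h; cpd 5 min RT; TRH 1 nM final; fluorescence read 3 min, 1 s intervals; 15 concs, triplicate.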

Measured: Potency

CCCCCCCCCCCCCOP(=O)(O)O
not listed: [13] | [14] | [15] | [16] | [17] | [18] | [19] | [20]
inactive: all other assays above

CCOC(=O)CC(C)O (stereo unspecified)
not listed: [4] | [7] | [11] | [19] | [20]
inactive: all other assays above

O=C1c2c(O)ccc(O)c2C(=O)c2c(NCCNCCO)ccc(NCCNCCO)c21
active: [2] 11.9 µM | [15] 26.6 µM | [17] 3.35 µM | [12] 4.22 µM
inactive: [1] | [13] | [14] | [3] | [8] | [11]

CCN=C1C=CC(=C(c2ccc(N(CC)CC)cc2)c2ccc(N(CC)CC)cc2)c2ccccc21
inactive: [1] | [14] | [4] | [11]
active: [2] 2.16 µM | [13] 27.1 µM | [15] 9.63 µM | [8] 27.4 µM | [9] 24.4 µM | [12] 0.682 µM

Cc1ccc(O)cn1
not listed: [1] | [9] | [16] | [17]
inactive: all other assays above

O=C[C@H](O)[C@H](O)[C@H](O)CO
not listed: [4] | [18] | [19]
inactive: all other assays above

CCN(CC)CCCN(c1ccccc1)C1Cc2ccccc2C1
active: [2] 29.8 µM | [13] 11.9 µM | [12] 23.7 µM
not listed: [3] | [7] | [11] | [14] | [18] | [19] | [20]
inactive: all other assays above

CC1CCCNC1 (stereo unspecified)
not listed: [3] | [7] | [12] | [14] | [17] | [18] | [19] | [20]
inactive: all other assays above

Cc1cccc(C)c1NC(=O)CN1CCN(CCCC(c2ccc(F)cc2)c2ccc(F)cc2)CC1
active: [13] 26.6 µM | [3] 26.6 µM | [18] 29.8 µM | [12] 23.7 µM
inactive: [1] | [5] | [8] | [10] | [20] | [11]

c1cc2c3c(c1)ccc1cccc(c13)C2
not listed: [4] | [6] | [7] | [13] | [14] | [18] | [19]
inactive: all other assays above

Cc1oc(-c2ccccc2)nc1CCOc1ccc(C[C@H](Nc2ccccc2C(=O)c2ccccc2)C(=O)O)cc1
active: [19] 27.3 µM | [2] 54.5 µM | [13] 27.3 µM | [3] 24.3 µM | [15] 48.6 µM | [12] 54.5 µM
inactive: [14] | [4] | [5] | [6] | [8] | [11]

CC(C(O)c1ccccc1)N(C)CCOC(c1ccccc1)c1ccccc1 (stereo unspecified)
inactive: [1] | [4] | [5] | [15] | [16] | [20] | [11]
active: [2] 29.8 µM | [13] 29.8 µM | [3] 18.8 µM | [17] 23.7 µM | [12] 29.8 µM

CC1CCCCN1CCCOC(=O)c1ccc(OC2CCCCC2)cc1 (stereo unspecified)
active: [2] 26.6 µM
not listed: [9] | [13] | [15] | [17] | [19]
inactive: all other assays above

CCOC(=O)N1CCC(=C2c3ccc(Cl)cc3CCc3cccnc32)CC1
inactive: [1] | [4] | [15] | [8] | [9] | [20] | [11]
active: [19] 15.4 µM | [13] 48.6 µM and 26.6 µM | [3] 54.5 µM | [17] 13.7 µM | [18] 61.1 µM

CN1CN(C)CN(C)C1
not listed: [14] | [19] | [20]
inactive: all other assays above
